Data reported in PubChem BioAssay (Tox21).
Results filed as inconclusive are left out. Entries that show only a call come without a potency. The source made the active and inactive calls. Unless noted, the call rests on the fitted dose curve.

Target: Muscarinic acetylcholine receptor M1 (Homo sapiens) (UniProt P11229)
Sequence (P11229 whole entry, looked up): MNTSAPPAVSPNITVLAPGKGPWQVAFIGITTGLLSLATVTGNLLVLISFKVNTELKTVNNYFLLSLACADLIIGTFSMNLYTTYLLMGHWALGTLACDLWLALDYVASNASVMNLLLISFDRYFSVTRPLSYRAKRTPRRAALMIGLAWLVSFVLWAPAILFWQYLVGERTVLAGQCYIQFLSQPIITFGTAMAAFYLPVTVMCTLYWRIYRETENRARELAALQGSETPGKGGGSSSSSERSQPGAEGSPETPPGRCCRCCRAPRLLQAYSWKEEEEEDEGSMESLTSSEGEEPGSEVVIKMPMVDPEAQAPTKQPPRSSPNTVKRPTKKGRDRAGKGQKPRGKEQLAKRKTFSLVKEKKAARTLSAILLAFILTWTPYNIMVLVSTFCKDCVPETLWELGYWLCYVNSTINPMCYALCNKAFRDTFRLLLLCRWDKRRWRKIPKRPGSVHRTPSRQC
Assay: Cholinergic receptor muscarinic 1 (CHRM1) small molecule agonists, cell-based qHTS assay (AID 1963589); further: nearly all actives have a fitted effect of over 35% in size
Conditions: CHRM1-CHO cells, agonist mode, calcium flux fluorescence; series mostly up to 76.8 µM
Method in brief: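 Agonist-mode qHTS in CHO cells stably carrying human muscarinic M1. Intracellular calcium is tracked by fluorescence every second after compound transfer; each compound runs at 15 concentrations in three independent runs.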
With C=CC(=C)CC/C=C(\C)CCC=C(C)C the activation was -0.116% [at 15.8 µM] (inactive). With CC(C)C[P+](C)(CC(C)C)CC(C)C the Potency was “inactive”. With CCCCCCCCCCCCCCCCCCN(C)C the Potency was “inactive”. For CCOC(=O)O[C@H](C)OC(=O)c1ccc2c(c1)cc(C(=O)NC1CCN(C(C)C)CC1)n2Cc1cc(-c2ccc(Cl)s2)on1, the Potency was “inactive”. In the case of CC(=O)Nc1cccc(C)c1, the Potency is reported as “inactive”. For CCCC(C)C, the Potency was “inactive”. For Cc1[nH]c(=O)c(C#N)cc1-c1ccc2nccn2c1, the Potency was “inactive”. For CC(=O)Nc1ccc(OCC(O)CNC(C)C)cc1 (stereo not drawn), the Potency was “inactive”. For O=C(NS(=O)(=O)/C=C/c1ccccc1)c1ccc(F)cc1Cl, the Potency was “inactive”. For CCOC(=O)CCCCCCCCC(=O)OCC, the Potency was “inactive”. For CC(C)OC(=O)C(C(=O)OC(C)C)=C1SC=CS1, the Potency was “inactive”. With CC(=O)Oc1ccc(C(C)=O)cc1 the Potency was “inactive”. With Oc1ccc(Cl)c2cccnc12 the Potency was “inactive”. For CCCCCCCC/C=C\CCCCCCCCOCCO, the Potency was “inactive”. For CC(=O)OC(C)c1ccccc1 (stereo not drawn), the Potency was “inactive”. In the case of O=S(=O)(Cl)c1c(Cl)cccc1Cl, the Potency is reported as “inactive”. In the case of CCOC(=O)CC1(C)OCC(C)O1 (stereo not drawn), the Potency is reported as “inactive”. For C1CC(COCC2CO2)CCC1COCC1CO1 (stereo not drawn), the Potency was “inactive”. For CCCCCCCCCCC(=O)O, the Potency was “inactive”. In the case of CC1(C)C(=O)N(CO)C(=O)N1CO, the Potency is reported as “inactive”. In the case of O=C(O)CNCC(=O)O, the activation is reported as 0.803% [at 6.97 µM] (inactive). With CCCS(=O)c1ccc2nc(NC(=O)OC)[nH]c2c1 (stereo not drawn) the Potency was “inactive”. In the case of O=C(OCc1ccccc1)C(=O)OCc1ccccc1, the Potency is reported as “inactive”. In the case of Cl[Si](Cl)(c1ccccc1)c1ccccc1, the Potency is reported as “inactive”. With N=C(N)c1ccc(OCCCOc2ccc(C(=N)N)cc2)cc1 the Potency was “inactive”. For COC(=O)C(C)O (stereo not drawn), the Potency was “inactive”. With C=CC(=O)OCCCCCCCCCC the Potency was “inactive”. For CO[Si](CCCNc1ccccc1)(OC)OC, the Potency was “inactive”.

System: not listed separately
Assay: cAMP Responsive Elements (CRE) small molecule agonists, cell-based qHTS assay (AID 1963590)
Conditions: CRE-bla HEK293T, beta-lactamase FRET ratio, 3 h; series mostly up to 92.4 µM
Method in brief: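 Agonist mode qHTS in CRE-bla HEK 293T cells: compounds dosed from DMSO for 3 h at 37 C/5% CO2, followed by LiveBLAzer B/G FRET substrate for 2 h at room temperature.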
For C=CC(=C)CC/C=C(\C)CCC=C(C)C, the activation was 0.237% [at 19 µM] (inactive). With C[C@H](CCC(=O)O)[C@H]1CC[C@H]2[C@@H]3[C@H](O)C[C@@H]4C[C@H](O)CC[C@]4(C)[C@H]3C[C@H](O)[C@]12C the Potency was “inactive”. In the case of CC(C)C[P+](C)(CC(C)C)CC(C)C, the Potency is reported as “inactive”. In the case of CCCCCCCCCCCCCCCCCCN(C)C, the Potency is reported as “inactive”. For CC(=O)Nc1cccc(C)c1, the Potency was “inactive”. In the case of O=C(NCCN1CCOCC1)c1ccc(Cl)cc1, the Potency is reported as “inactive”. With CCCCCCCCCCCCCOP(=O)(O)O the Potency was “inactive”. In the case of CCCC(C)C, the Potency is reported as “inactive”. For Cc1[nH]c(=O)c(C#N)cc1-c1ccc2nccn2c1, the Potency was “inactive”. With CCO the Potency was “inactive”. For CC(=O)Nc1ccc(OCC(O)CNC(C)C)cc1 (stereo not drawn), the Potency was “inactive”. In the case of O=C(NS(=O)(=O)/C=C/c1ccccc1)c1ccc(F)cc1Cl, the Potency is reported as “inactive”. In the case of CCOC(=O)CCCCCCCCC(=O)OCC, the Potency is reported as “inactive”. In the case of CC(C)OC(=O)C(C(=O)OC(C)C)=C1SC=CS1, the Potency is reported as “inactive”. With O=C(CN1CCN(Cc2ccc3c(c2)OCO3)CC1)N1c2ccccc2Sc2ccccc21 the Potency was “inactive”. With CC(=O)Oc1ccc(C(C)=O)cc1 the Potency was “inactive”. In the case of Oc1ccc(Cl)c2cccnc12, the Potency is reported as “inactive”. For CC(=O)OC(C)c1ccccc1 (stereo not drawn), the Potency was “inactive”. For O=S(=O)(Cl)c1c(Cl)cccc1Cl, the Potency was “inactive”. For CCOC(=O)CC1(C)OCC(C)O1 (stereo not drawn), the Potency was “inactive”. For O=C1OCc2ccccc21, the Potency was “inactive”. With CC1(C)C(=O)N(CO)C(=O)N1CO the Potency was “inactive”. With O=C(O)CNCC(=O)O the activation was -0.186% [at 8.39 µM] (inactive). In the case of CCCS(=O)c1ccc2nc(NC(=O)OC)[nH]c2c1 (stereo not drawn), the Potency is reported as “inactive”. For O=C(OCc1ccccc1)C(=O)OCc1ccccc1, the Potency was “inactive”. With C/C=C(\C)C#N the Potency was “inactive”. With Cl[Si](Cl)(c1ccccc1)c1ccccc1 the Potency was “inactive”. For N=C(N)c1ccc(OCCCOc2ccc(C(=N)N)cc2)cc1, the Potency was “inactive”. In the case of COC(=O)C(C)O (stereo not drawn), the Potency is reported as “inactive”. In the case of CCc1nccnc1CC, the activation is reported as 0.766% [at 19 µM] (inactive). In the case of C=CC(=O)OCCCCCCCCCC, the Potency is reported as “inactive”. For CCCCCCCCCCCCCCCCOS(=O)(=O)O, the Potency was “inactive”.

System: not listed separately
Assay: cAMP Responsive Elements (CRE) small molecule antagonists, cell-based qHTS assay (AID 1963591; active means well fitted inhibition curve with a large enough effect in the signal ratio in the repeat runs, not every such curve was filed as active; the % refers to the signal ratio)
Conditions: CRE-bla HEK293T, beta-lactamase FRET ratio; series mostly up to 92.4 µM
Method in brief: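 Antagonist mode: test compounds are co-incubated with the adenylyl cyclase activator NKH477 (0.25 uM final) on CRE-bla HEK293T cells for 3 h at 37 °C, followed by LiveBLAzer substrate loading.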
With C=CC(=C)CC/C=C(\C)CCC=C(C)C the activity change, negative = inhibition was 1.53% [at 18.9 µM] (inactive). With C[C@H](CCC(=O)O)[C@H]1CC[C@H]2[C@@H]3[C@H](O)C[C@@H]4C[C@H](O)CC[C@]4(C)[C@H]3C[C@H](O)[C@]12C the Potency was “inactive”. In the case of O=C(NCCN1CCOCC1)c1ccc(Cl)cc1, the Potency is reported as “inactive”. In the case of CCCCCCCCCCCCCOP(=O)(O)O, the Potency is reported as “inactive”. In the case of CCCC(C)C, the Potency is reported as “inactive”. With Cc1[nH]c(=O)c(C#N)cc1-c1ccc2nccn2c1 the Potency was “inactive”. In the case of CCO, the Potency is reported as “inactive”. In the case of CCOC(=O)CCCCCCCCC(=O)OCC, the Potency is reported as “inactive”. For CC(=O)Oc1ccc(C(C)=O)cc1, the Potency was “inactive”. With O=S(=O)(Cl)c1c(Cl)cccc1Cl the Potency was “inactive”. For CCOC(=O)CC1(C)OCC(C)O1 (stereo not drawn), the Potency was “inactive”. With CCCCCCCCCCC(=O)O the Potency was “inactive”. For O=C(O)CNCC(=O)O, the activity change, negative = inhibition was 0.325% [at 8.39 µM] (inactive). With O=C(OCc1ccccc1)C(=O)OCc1ccccc1 the Potency was “inactive”. With C/C=C(\C)C#N the Potency was “inactive”. With Cl[Si](Cl)(c1ccccc1)c1ccccc1 the Potency was “inactive”. For N=C(N)c1ccc(OCCCOc2ccc(C(=N)N)cc2)cc1, the Potency was “inactive”. With COC(=O)C(C)O (stereo not drawn) the Potency was “inactive”. With CCc1nccnc1CC the activity change, negative = inhibition was -3.19% [at 18.9 µM] (inactive). In the case of C=CC(=O)OCCCCCCCCCC, the Potency is reported as “inactive”. For CO[Si](CCCNc1ccccc1)(OC)OC, the Potency was “inactive”. In the case of CCCCCCCCCCCCCCCCOS(=O)(=O)O, the Potency is reported as “inactive”. In the case of CC(C)(c1ccc(Oc2ccc3c(c2)C(=O)OC3=O)cc1)c1ccc(Oc2ccc3c(c2)C(=O)OC3=O)cc1, the Potency is reported as “inactive”.
